Data on 14 compounds can be found in PubChem BioAssay AID588849 (Broad Institute, 2011).

Molecules are shown by their SMILES. Results with a measured potency or affinity are listed apart. Activity calls are given as the source filed them. How the calls were made is not given here.

For this assay, the target named is CAAX prenyl protease 2 (Homo sapiens) (UniProt Q9Y256). As to the kind of experiment: inhibition of Ras-converting CAAX protease Rce1 – biochemical, yeast membranes, quenched-peptide fluorescence, cherry-pick, dose response (AID 588849). The settings on record: yeast membrane fractions expressing human Rce1, quenched-peptide fluorescence, 4 h; series mostly up to 10 µM; activity change, negative = inhibition: at the top concentration.
Sequence of CAAX prenyl protease 2 (Homo sapiens) (Q9Y256 whole entry, looked up): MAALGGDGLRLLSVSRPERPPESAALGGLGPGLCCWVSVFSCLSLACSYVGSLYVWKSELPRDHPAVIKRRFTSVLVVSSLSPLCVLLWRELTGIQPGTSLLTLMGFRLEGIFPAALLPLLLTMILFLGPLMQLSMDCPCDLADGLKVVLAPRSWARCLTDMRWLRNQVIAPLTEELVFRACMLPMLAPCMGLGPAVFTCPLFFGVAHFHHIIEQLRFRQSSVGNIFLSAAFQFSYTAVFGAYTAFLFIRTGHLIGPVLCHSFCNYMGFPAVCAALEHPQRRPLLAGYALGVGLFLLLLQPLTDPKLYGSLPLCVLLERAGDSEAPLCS
Regarding `COCCCn1c(N)c(C(=O)NCc2ccco2)c2nc3ccccc3nc21`, the “activity change, negative = inhibition” value is -9.4% [at 3.5 µM] (inactive). Consider `Clc1ccc(C[n+]2c(-c3ccccc3)cc(-c3ccccc3)cc2-c2ccccc2)cc1`, for which the “activity change, negative = inhibition” value is -6.03% (inactive). Regarding `CN1CC(C(=O)c2ccc(Cl)cc2)C(c2ccc(Cl)cc2Cl)C1` (centres undefined), the “activity change, negative = inhibition” value was -9.21% (inactive). Next, `Cc1ccc(-c2nc3ccc(C)cn3c2CC(=O)N(C)C)cc1`: -1.44% (inactive); `Cc1ccnc(-n2c(-c3ccco3)nc3ccccc3c2=O)c1`: -11.6% (inactive). Next, `COc1ccc2c3c([nH]c2c1)C(C)=NCC3`: -20.8% (inactive); `Cc1ccc(-c2cc(-c3ccccc3)cc(-c3ccccc3)[n+]2-c2ccccc2)cc1`: -3.09% (inactive); `c1ccc(CCCN2CCN(CCOC(c3ccccc3)c3ccccc3)CC2)cc1`: -11.3% (inactive). Next, `Cc1nccc2c1[nH]c1ccccc12`: -11% (inactive); `CN1CCN(c2ccc([N+](=O)[O-])c(Sc3nncn3C)c2)CC1`: 7.77% (inactive). Take `C=CCn1c(O)c(C(CC)=Nc2ccc(N(CC)CC)cc2)c(=O)[nH]c1=O`: the “activity change, negative = inhibition” value was -10.2% (inactive). In the case of `CCOC(=O)[C@@H]1[C@H]2COc3ccc(Br)cc3[C@@H]2N2C(=O)N(c3cccc(C)c3)C(=O)[C@]12C` it was 9.31% (inactive); in that of `Cc1oc(-c2cccs2)nc1CSCC(=O)N1CCC2(CC1)OCCO2`, -11.5% (inactive); in that of `C=CC[N+]1(C)CC[C@]23c4c5ccc(O)c4O[C@H]2C(=O)CC[C@@]3(O)[C@H]1C5` (some centres undefined), -13.8% (inactive).
